This excerpt belongs to a sample that is enriched for hits.
ST2 inh: blocks human ST2 binding to IL-33; Q01638; AlphaLISA ST2-Fc/biotin-IL-33 interaction, 1 h; inhibition, % for hits at 17 µM; actives 2.3% (n = 78,000); in the data active = inhibition above about 30%
Target sequence (Q01638 whole entry, looked up): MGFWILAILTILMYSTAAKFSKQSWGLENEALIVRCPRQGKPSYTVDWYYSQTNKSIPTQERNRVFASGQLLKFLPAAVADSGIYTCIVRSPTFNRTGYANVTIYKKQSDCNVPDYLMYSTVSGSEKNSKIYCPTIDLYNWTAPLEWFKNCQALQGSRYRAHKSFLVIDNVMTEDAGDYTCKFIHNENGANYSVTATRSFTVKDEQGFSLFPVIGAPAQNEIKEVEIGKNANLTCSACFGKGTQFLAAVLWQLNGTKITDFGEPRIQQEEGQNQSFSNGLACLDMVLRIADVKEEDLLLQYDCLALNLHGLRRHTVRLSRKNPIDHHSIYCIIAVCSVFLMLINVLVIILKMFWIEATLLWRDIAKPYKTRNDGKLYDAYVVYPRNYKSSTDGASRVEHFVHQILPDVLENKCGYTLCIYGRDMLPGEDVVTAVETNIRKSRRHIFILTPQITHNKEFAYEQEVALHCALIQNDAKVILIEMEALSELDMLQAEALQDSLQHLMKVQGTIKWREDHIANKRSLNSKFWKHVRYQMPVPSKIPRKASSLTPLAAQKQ
* hit, by the source's call; i = inactive; ! = not active in a repeat.

SMILES	ST2 inh
COc1cc([N+](=O)[O-])ccc1NC(=O)C(C)(C)Oc1ccc(Cl)cc1	30.0%*
Cc1nc2ccc3nc(NC(=O)c4cccc(Br)c4)sc3c2s1	i
CN1C[C@@H](NC(=O)Nc2ccccc2)C[C@H]1c1nc(-c2ccc(F)cc2)no1	i
Cc1ccc(CSC2=NCCN2C(=O)c2ccc(C)cc2)cc1	i
O=[N+]([O-])c1cc2c(cc1CN1CCCCCC1)OCO2	i
COc1ccc(/C=C(\C#N)[N+](=O)[O-])cc1	i
CN1/C(=C\C(=O)c2ccc([N+](=O)[O-])cc2)C(C)(C)c2ccccc21	36.0%*
Cc1cccc(N(CC(=O)Nc2ccccc2Cl)S(=O)(=O)c2ccccc2)c1C	i
COc1cc(/C=C2\C(=O)N(c3ccc(Cl)c(C(=O)O)c3)N=C2C)cc([N+](=O)[O-])c1O	80.0%*
COc1cc(/C=C2\C=C(c3ccc(Cl)cc3)OC2=O)c([N+](=O)[O-])cc1OC	i
COc1ccc(N2C(=O)c3cccnc3C2=O)c(OC)c1	i
COc1ccc(C(=O)Nc2ccc(Nc3nc(C)cc(Nc4ccccc4)n3)cc2)cc1OC	i
COc1ccc(C2CC(c3ccccc3)=NN2C(=O)c2cc(OC)c(OC)c(OC)c2)cc1 (configuration not stated)	i
C=CCn1c(C)csc1=Nc1ccc(S(=O)(=O)Nc2nc(C)cc(C)n2)cc1	i
CC(C)Cc1ccc(S(=O)(=O)Nc2ccc(F)c(Cl)c2)cc1	i
COc1ccc(-c2nn(-c3ccccc3C)cc2CNC2CCOCC2)cc1F	i
O=C(COc1ccccc1)N1CCN(S(=O)(=O)c2ccc([N+](=O)[O-])cc2)CC1	i
COc1ccc(-c2ccc(C(C)=O)cc2)cc1	i
Cc1ccccc1C1=N/C(=C\c2ccc(N(C)C)cc2)C(=O)O1	40.0%*
Cc1cccc(N2CCN(C(=O)/C=C3\Sc4ccccc4NC3=O)CC2)c1C	i
Cc1ccc(Nc2cc(C)nc(Nc3ccc(NC(=O)c4ccccc4C)cc3)n2)cc1	i
CCOc1ccc2nc(N=Cc3nc(-c4ccc(Br)cc4)oc3O)sc2c1	i
C=CCn1c(SCC(=O)Nc2sc3c(c2C(=O)OCC)CCC3)nc2ccccc2c1=O	i
COc1ccc2c(c1)CCc1c(C(=O)Nc3cccc(O)c3)noc1-2	i
CN1CCCN(Cc2cccc(Cl)c2)CC1	i
SMILES	ST2 inh
COC(=O)c1ccc(C(=O)Nc2nc3ccc4nc(C)sc4c3s2)cc1	30.0%*
Cc1nnsc1CN(C)CC(=O)NC1CCCCCCC1	i
c1ccc(CN2CC[C@H](c3nnc(-c4cccnc4)o3)C2)cc1	34.0%*
COc1ccc2cc([C@@H]3C[C@H](NC(C)=O)C[C@H](C(C)(C)C)O3)c(=O)[nH]c2c1	i
CN1CC2(CCCN(C(=O)c3cnn4ccccc34)C2)OC1=O (configuration not stated)	i
CCCc1nc2nc[nH]n2c(=O)c1NC(=O)Nc1cccc(Cl)c1	i
COc1ccc(Cl)cc1/C=C1\C(=O)N(c2cccc(C(=O)O)c2)N=C1C	i
N#Cc1c(-n2ncnc2-c2ccc3c(c2)OCO3)sc2c1CCCCC2	35.0%*!
Cc1nc(CNC(=O)[C@H](N)CC(C)C)nc2c1CCCC2	i
O=C(CN1C(=O)/C(=C/c2ccccc2F)Sc2ccccc21)N1CCCCC1	39.0%*
Cn1cc(CC(=O)N2CCN(c3ccccc3)CC2)c2ccccc21	i
O=C(CCC(=O)N1CCC(c2ccncc2)CC1)Nc1cccc(O)c1	i
COc1ccccc1-n1c(SCc2ccccc2)nc2c(c1=O)SCC2	i
CCCC(C)C(=O)Nc1ccc(OC)cc1OC (configuration not stated)	i
O=C(Nc1ccccc1O)c1ccc([N+](=O)[O-])cc1	i
O=C1CSC(c2ccccc2Cl)N1c1ccccc1 (configuration not stated)	i
CCOc1ccc2sc(C=NC3CCCCC3)c(O)c2c1	41.0%*
O=C(O)c1ccc(NC(=O)c2ccc(Cl)c(S(=O)(=O)N3CCCCC3)c2)cc1	i
Cc1cc(N(C)C)nc(Nc2ccc(NC(=O)CC3CCCC3)cc2)n1	i
COCCOC(=O)C1=C(C)NC2=C(C(=O)C(C(=O)OC)C(C)C2)C1c1ccccc1OC (configuration not stated)	i
Nc1ccc2[nH]c3ccccc3c2c1	66.0%*
Cc1cc(Br)c2[nH]c(=O)cc(C(=O)O)c2c1	i
O=S(=O)(Nc1ccccn1)c1ccc(Br)cc1	i
CSC1=N/C(=C\c2ccccc2OCc2ccccc2)C(=O)S1	64.0%*
O=[N+]([O-])c1ccc(CN2C[C@H](O)C[C@H]2c2nc(-c3ccc(C(F)(F)F)cc3)no2)cc1	i
Cc1cc(C)c(S(=O)(=O)n2cnc3ccccc32)c(C)c1	i
O=C(CCC1CCCN(C(=O)C(=O)c2ccccc2)C1)Nc1ccc(C(F)(F)F)cc1 (configuration not stated)	i
CN(Cc1noc(-c2ccccc2)n1)C(=O)CCNC(=O)c1ccccc1F	i
CC(C)(O)[C@@H]1Cc2cc3ccc(=O)oc3c(O[C@@H]3O[C@H](CO)[C@@H](O)[C@H](O)[C@H]3O)c2O1	i
O=[N+]([O-])c1ccc(N2CCN(CCc3ccccc3)CC2)cc1	i

Screening results: PubChem BioAssay, Paczesny and Yang Labs, IUPUI and University of Michigan
